# Reference: article PMC7862700, “An all-to-all approach to the identification of sequence-specific readers for epigenetic DNA modifications on cytosine”
# Legend:
# Assay in all cases: DAPPL (digital affinity profiling via proximity ligation, sequencing); 10 mM Tris-HCl pH 7.5, 50 mM NaCl, 1 mM DTT, 4% glycerol, room temperature, 30 min; GST-TFs on glutathione beads, 16-mer random dsDNA library, 0.1% formaldehyde crosslink after washing; high values mean tight binding
# Conditions in all cases: protein: recombinant; tags: N-terminal GST; dsDNA, one strand shown
# ETV1 = ETV1 (Homo sapiens, UniProt P50549 1-477)
# How it was run: (§1)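 Pools of DNA-barcoded human transcription factors, expressed in yeast as GST fusions on glutathione beads and combined with a tag-only sample, were incubated with 200 nmole of a 16-mer random double-stranded DNA library. Incubation took 30 min at room temperature in Tris/NaCl/DTT/glycerol buffer and was followed by washing, 0.1% formaldehyde crosslinking, proximity ligation (BsaI/T4 ligase, 1 h, 37 °C), PCR amplification and sequencing on an Illumina NextSeq500. Binding signal is the ratio of a hexamer's read frequency for a factor to its frequency for the tag-only sample.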
# ERF = biological target: T1, ERF (Homo sapiens, UniProt P50548 1-548)
# T1 sequence: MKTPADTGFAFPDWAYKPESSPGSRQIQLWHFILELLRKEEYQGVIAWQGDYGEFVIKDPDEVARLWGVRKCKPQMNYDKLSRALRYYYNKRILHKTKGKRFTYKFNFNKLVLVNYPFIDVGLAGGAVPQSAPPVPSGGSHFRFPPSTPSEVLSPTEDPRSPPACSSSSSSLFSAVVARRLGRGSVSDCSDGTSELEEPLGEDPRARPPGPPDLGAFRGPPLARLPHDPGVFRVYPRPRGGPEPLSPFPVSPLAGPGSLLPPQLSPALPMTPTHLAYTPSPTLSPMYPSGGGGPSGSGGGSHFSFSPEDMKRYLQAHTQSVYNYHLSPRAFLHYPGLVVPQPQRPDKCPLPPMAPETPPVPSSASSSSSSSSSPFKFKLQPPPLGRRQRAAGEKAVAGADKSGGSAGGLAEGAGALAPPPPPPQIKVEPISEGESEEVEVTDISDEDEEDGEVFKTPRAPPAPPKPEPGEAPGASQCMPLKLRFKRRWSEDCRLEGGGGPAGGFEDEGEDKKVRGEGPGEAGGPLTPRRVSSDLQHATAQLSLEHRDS
# How it was run: as §1
# ETV3L = biological target: T2, ETV3L (Homo sapiens, UniProt Q6ZN32 1-361)
# T2 sequence: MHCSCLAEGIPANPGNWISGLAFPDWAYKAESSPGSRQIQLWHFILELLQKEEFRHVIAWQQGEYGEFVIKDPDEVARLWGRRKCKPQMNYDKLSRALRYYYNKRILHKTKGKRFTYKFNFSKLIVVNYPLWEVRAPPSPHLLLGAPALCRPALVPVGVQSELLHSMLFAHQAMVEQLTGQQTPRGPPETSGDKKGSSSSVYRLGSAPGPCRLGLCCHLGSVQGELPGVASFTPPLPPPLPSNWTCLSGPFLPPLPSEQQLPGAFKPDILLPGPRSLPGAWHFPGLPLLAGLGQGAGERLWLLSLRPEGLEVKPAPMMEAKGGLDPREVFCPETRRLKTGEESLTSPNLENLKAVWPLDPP
# How it was run: as §1
# ETS2 = biological target: T3, ETS2 (Homo sapiens, UniProt P15036 1-469)
# T3 sequence: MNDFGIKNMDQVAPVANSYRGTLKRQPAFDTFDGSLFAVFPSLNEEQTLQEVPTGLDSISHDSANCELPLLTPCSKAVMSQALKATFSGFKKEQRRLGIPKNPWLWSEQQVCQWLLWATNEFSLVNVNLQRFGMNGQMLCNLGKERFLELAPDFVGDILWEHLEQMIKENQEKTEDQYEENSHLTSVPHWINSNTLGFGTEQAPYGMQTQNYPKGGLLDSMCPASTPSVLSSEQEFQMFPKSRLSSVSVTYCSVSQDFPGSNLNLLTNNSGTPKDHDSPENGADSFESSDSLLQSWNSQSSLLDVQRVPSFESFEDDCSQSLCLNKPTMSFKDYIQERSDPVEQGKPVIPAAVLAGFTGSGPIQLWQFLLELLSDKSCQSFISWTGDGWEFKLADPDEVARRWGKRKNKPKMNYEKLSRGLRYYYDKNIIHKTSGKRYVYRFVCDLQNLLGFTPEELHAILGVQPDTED
# How it was run: as §1
# SPDEF = biological target: T4, SPDEF (Homo sapiens, UniProt O95238 1-335)
# T4 sequence: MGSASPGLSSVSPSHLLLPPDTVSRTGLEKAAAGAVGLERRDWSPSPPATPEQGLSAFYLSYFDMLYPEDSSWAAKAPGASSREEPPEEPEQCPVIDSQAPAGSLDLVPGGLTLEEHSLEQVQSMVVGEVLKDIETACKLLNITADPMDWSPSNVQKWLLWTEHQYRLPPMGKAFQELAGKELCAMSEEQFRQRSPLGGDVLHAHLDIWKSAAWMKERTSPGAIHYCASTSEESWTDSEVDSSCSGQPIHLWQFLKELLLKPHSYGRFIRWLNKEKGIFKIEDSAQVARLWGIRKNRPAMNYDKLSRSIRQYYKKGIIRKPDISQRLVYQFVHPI
# How it was run: as §1
# ETV7 = biological target: T5, ETV7 (Homo sapiens, UniProt Q9Y603 1-341)
# T5 sequence: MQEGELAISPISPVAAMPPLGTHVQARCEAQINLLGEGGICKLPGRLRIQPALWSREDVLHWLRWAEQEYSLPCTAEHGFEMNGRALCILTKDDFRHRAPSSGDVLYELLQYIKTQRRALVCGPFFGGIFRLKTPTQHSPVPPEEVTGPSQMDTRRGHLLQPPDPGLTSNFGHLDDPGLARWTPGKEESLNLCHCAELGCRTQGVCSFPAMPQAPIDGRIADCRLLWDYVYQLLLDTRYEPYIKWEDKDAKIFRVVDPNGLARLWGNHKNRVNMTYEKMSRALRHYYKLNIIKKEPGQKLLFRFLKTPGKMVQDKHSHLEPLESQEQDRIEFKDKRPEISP
# How it was run: as §1
# ELF5 = biological target: T6, ELF5 (Homo sapiens, UniProt Q9UKW6-2 1-255)
# T6 sequence: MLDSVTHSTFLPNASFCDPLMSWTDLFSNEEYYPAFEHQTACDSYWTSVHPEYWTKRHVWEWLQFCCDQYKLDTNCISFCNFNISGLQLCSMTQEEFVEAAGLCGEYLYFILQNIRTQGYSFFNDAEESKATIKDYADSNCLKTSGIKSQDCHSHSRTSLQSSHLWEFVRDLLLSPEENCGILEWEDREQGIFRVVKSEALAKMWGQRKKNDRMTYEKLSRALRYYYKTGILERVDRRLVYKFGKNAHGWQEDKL
# How it was run: as §1
# ETV3 = biological target: T7, ETV3 (Homo sapiens, UniProt P41162-2 1-143)
# T7 sequence: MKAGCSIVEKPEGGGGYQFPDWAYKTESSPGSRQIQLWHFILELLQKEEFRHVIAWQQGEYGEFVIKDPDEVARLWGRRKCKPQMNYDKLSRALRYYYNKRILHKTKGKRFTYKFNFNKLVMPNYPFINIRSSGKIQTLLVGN
# How it was run: as §1
# ETV6 = ETV6 (Homo sapiens, UniProt P41212 1-452)
# How it was run: as §1
# Chain of ETV1 (P50549 whole entry, the tested form may be a part): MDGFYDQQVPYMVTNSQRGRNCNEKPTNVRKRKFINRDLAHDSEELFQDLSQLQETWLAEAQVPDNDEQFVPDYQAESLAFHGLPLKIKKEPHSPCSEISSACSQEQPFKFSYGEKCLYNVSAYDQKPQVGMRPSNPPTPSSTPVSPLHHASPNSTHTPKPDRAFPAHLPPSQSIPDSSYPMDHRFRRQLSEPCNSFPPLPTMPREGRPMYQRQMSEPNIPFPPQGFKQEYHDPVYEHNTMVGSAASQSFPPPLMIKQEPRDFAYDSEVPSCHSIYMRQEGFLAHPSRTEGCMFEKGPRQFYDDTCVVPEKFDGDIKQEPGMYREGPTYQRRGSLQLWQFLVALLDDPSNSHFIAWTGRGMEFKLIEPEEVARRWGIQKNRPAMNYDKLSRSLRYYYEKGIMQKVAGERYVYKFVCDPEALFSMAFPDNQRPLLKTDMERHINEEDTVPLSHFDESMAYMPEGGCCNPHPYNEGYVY
# Chain of ETV6 (P41212 whole entry): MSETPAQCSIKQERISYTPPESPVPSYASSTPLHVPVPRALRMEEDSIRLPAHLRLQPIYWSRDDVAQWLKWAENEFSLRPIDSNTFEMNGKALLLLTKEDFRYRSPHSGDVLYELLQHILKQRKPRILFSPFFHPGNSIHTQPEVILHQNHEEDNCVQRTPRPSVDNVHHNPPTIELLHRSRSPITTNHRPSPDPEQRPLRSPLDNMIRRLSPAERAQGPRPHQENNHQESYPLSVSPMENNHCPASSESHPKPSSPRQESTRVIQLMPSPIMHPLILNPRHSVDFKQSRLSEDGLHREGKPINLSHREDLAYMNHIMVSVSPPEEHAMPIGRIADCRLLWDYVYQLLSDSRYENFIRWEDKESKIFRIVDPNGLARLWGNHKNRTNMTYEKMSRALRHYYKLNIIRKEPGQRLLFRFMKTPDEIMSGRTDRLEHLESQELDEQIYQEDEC
sequence,measurement,setting,value
CTTCTT,binding signal,ETV1,"1.48 fold enrichment (6-mer frequency, TF over GST control)"
same,binding signal,ERF,"1.53 fold enrichment (6-mer frequency, TF over GST control)"
same,binding signal,ETV3L,"1.59 fold enrichment (6-mer frequency, TF over GST control)"
same,binding signal,ETS2,"1.35 fold enrichment (6-mer frequency, TF over GST control)"
same,binding signal,SPDEF,"1.54 fold enrichment (6-mer frequency, TF over GST control)"
same,binding signal,ETV7,"1.44 fold enrichment (6-mer frequency, TF over GST control)"
same,binding signal,ELF5,"1.65 fold enrichment (6-mer frequency, TF over GST control)"
same,binding signal,ETV3,"1.6 fold enrichment (6-mer frequency, TF over GST control)"
same,binding signal,ETV6,"1.64 fold enrichment (6-mer frequency, TF over GST control)"
